Columns and labels:
Assay in all cases: PBM; 200 nM protein, PBS
Conditions in all cases: dsDNA, one strand shown
HESX1 [1] = biological target: HESX1 (Homo sapiens, UniProt Q9UBX0 95-180, R165K)
HOXB4 [2] = biological target: HOXB4 (Homo sapiens, UniProt P17483 148-234)
SHOX [3] = biological target: SHOX (Homo sapiens, UniProt O15266 103-189)
HESX1 [4] = biological target: HESX1 (Homo sapiens, UniProt Q9UBX0 95-180)
HOXA4 = HOXA4 (Homo sapiens, UniProt Q00056 201-287, R217L)
HOXB4 [5] = biological target: HOXB4 (Homo sapiens, UniProt P17483 148-234, V174I)
Sequence of HOXB4 (Homo sapiens, UniProt P17483 148-234, V174I) (P17483 148-234 V174I): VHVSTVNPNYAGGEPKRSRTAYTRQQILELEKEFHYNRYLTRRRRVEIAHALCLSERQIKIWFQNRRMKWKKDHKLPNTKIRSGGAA

MSX2 [6] = biological target: MSX2 (Homo sapiens, UniProt P35548 130-214, R199I)
Sequence of MSX2 (Homo sapiens, UniProt P35548 130-214, R199I) (P35548 130-214 R199I): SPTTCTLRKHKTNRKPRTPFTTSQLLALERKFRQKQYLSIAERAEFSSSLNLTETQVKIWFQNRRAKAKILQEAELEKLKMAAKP

ALX3 [7] = biological target: ALX3 (Homo sapiens, UniProt O95076 139-225, N203Q)
Sequence of ALX3 (Homo sapiens, UniProt O95076 139-225, N203Q) (O95076 139-225 N203Q): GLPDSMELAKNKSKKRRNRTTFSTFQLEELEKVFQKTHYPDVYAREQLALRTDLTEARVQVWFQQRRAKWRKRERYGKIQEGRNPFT

SHOX [8] = biological target: SHOX (Homo sapiens, UniProt O15266 103-189, R173C)
Sequence of SHOX (Homo sapiens, UniProt O15266 103-189, R173C) (O15266 103-189 R173C): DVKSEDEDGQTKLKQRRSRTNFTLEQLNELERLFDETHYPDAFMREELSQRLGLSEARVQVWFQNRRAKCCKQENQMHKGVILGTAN

ALX3 [9] = biological target: ALX3 (Homo sapiens, UniProt O95076 139-225)
Sequence of ALX3 (Homo sapiens, UniProt O95076 139-225) (O95076 139-225): as the sequence (O95076 139-225 N203Q) above, with Q65N counted along it

PROP1 [10] = biological target: PROP1 (Homo sapiens, UniProt O75360 56-141)
Sequence of PROP1 (Homo sapiens, UniProt O75360 56-141) (O75360 56-141): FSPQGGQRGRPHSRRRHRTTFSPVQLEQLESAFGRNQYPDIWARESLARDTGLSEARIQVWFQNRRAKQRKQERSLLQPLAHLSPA

HESX1 [11] = biological target: HESX1 (Homo sapiens, UniProt Q9UBX0 95-180, R109Q)
Sequence of HESX1 (Homo sapiens, UniProt Q9UBX0 95-180, R109Q) (Q9UBX0 95-180 R109Q): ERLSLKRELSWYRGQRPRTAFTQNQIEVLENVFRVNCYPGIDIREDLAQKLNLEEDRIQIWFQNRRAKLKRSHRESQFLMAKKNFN

PROP1 [12] = biological target: PROP1 (Homo sapiens, UniProt O75360 56-141, R99H)
Sequence of PROP1 (Homo sapiens, UniProt O75360 56-141, R99H) (O75360 56-141 R99H): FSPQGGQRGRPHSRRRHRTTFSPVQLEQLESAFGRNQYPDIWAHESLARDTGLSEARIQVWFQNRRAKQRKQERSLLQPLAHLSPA

ALX3 [13] = biological target: ALX3 (Homo sapiens, UniProt O95076 139-225, L168Q)
Sequence of ALX3 (Homo sapiens, UniProt O95076 139-225, L168Q) (O95076 139-225 L168Q): as the sequence (O95076 139-225 N203Q) above, with L30Q, Q65N counted along it

HESX1 [14] = biological target: HESX1 (Homo sapiens, UniProt Q9UBX0 95-180, P111T)
Sequence of HESX1 (Homo sapiens, UniProt Q9UBX0 95-180, P111T) (Q9UBX0 95-180 P111T): as the sequence (Q9UBX0 95-180 R109Q) above, with Q15R, P17T counted along it

ALX3 [15] = biological target: ALX3 (Homo sapiens, UniProt O95076 139-225, L168V)
Sequence of ALX3 (Homo sapiens, UniProt O95076 139-225, L168V) (O95076 139-225 L168V): as the sequence (O95076 139-225 N203Q) above, with L30V, Q65N counted along it

PROP1 [16] = biological target: PROP1 (Homo sapiens, UniProt O75360 56-141, F88S)
Sequence of PROP1 (Homo sapiens, UniProt O75360 56-141, F88S) (O75360 56-141 F88S): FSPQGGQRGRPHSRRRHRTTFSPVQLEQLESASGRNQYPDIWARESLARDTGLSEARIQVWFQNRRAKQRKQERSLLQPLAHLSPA

MSX2 [17] = biological target: MSX2 (Homo sapiens, UniProt P35548 130-214, F161Y)
Sequence of MSX2 (Homo sapiens, UniProt P35548 130-214, F161Y) (P35548 130-214 F161Y): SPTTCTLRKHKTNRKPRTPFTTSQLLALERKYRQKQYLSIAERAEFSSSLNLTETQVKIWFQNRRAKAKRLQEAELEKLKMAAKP

HESX1 [18] = biological target: HESX1 (Homo sapiens, UniProt Q9UBX0 95-180, F115L)
Sequence of HESX1 (Homo sapiens, UniProt Q9UBX0 95-180, F115L) (Q9UBX0 95-180 F115L): as the sequence (Q9UBX0 95-180 R109Q) above, with Q15R, F21L counted along it

ALX3 [19] = biological target: ALX3 (Homo sapiens, UniProt O95076 139-225, N203S)
Sequence of ALX3 (Homo sapiens, UniProt O95076 139-225, N203S) (O95076 139-225 N203S): as the sequence (O95076 139-225 N203Q) above, with Q65S counted along it

Sequence of HESX1 (Homo sapiens, UniProt Q9UBX0 95-180) (Q9UBX0 95-180): as the sequence (Q9UBX0 95-180 R109Q) above, with Q15R counted along it
Sequence of HOXB4 (Homo sapiens, UniProt P17483 148-234) (P17483 148-234): as the sequence (P17483 148-234 V174I) above, with I27V counted along it
Sequence of HOXA4 (Q00056 201-287 R217L): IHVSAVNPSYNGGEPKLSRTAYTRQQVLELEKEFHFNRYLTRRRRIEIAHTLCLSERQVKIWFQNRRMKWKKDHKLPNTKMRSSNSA
Sequence of SHOX (Homo sapiens, UniProt O15266 103-189) (O15266 103-189): as the sequence (O15266 103-189 R173C) above, with C71R counted along it
Sequence of HESX1 (Homo sapiens, UniProt Q9UBX0 95-180, R165K) (Q9UBX0 95-180 R165K): as the sequence (Q9UBX0 95-180 R109Q) above, with Q15R, R71K counted along it

Row | Sequence | binding signal (HESX1 [1]) | binding signal (HOXB4 [2]) | binding signal (SHOX [3]) | binding signal (HESX1 [4]) | binding signal (HOXA4) | binding signal (HOXB4 [5]) | binding signal (MSX2 [6]) | binding signal (ALX3 [7]) | binding signal (SHOX [8]) | binding signal (ALX3 [9]) | binding signal (PROP1 [10]) | binding signal (HESX1 [11]) | binding signal (PROP1 [12]) | binding signal (ALX3 [13]) | binding signal (HESX1 [14]) | binding signal (ALX3 [15]) | binding signal (PROP1 [16]) | binding signal (MSX2 [17]) | binding signal (HESX1 [18]) | binding signal (ALX3 [19])
1 | GTAATTAA | 13.2 upbm affinity estimate (log intensity, higher = more binding, comparable within an allelic series) | 13.5 upbm affinity estimate (log intensity, higher = more binding, comparable within an allelic series) | 12.8 upbm affinity estimate (log intensity, higher = more binding, comparable within an allelic series) | 13.3 upbm affinity estimate (log intensity, higher = more binding, comparable within an allelic series) | 13.3 upbm affinity estimate (log intensity, higher = more binding, comparable within an allelic series) | 14.3 upbm affinity estimate (log intensity, higher = more binding, comparable within an allelic series) | 13.2 upbm affinity estimate (log intensity, higher = more binding, comparable within an allelic series) | 8.59 upbm affinity estimate (log intensity, higher = more binding, comparable within an allelic series) | 10.3 upbm affinity estimate (log intensity, higher = more binding, comparable within an allelic series) | 12.9 upbm affinity estimate (log intensity, higher = more binding, comparable within an allelic series) | 11.9 upbm affinity estimate (log intensity, higher = more binding, comparable within an allelic series) | 9.89 upbm affinity estimate (log intensity, higher = more binding, comparable within an allelic series) | 11.8 upbm affinity estimate (log intensity, higher = more binding, comparable within an allelic series) | 11.2 upbm affinity estimate (log intensity, higher = more binding, comparable within an allelic series) | 11.8 upbm affinity estimate (log intensity, higher = more binding, comparable within an allelic series) | 10.8 upbm affinity estimate (log intensity, higher = more binding, comparable within an allelic series) | 7.99 upbm affinity estimate (log intensity, higher = more binding, comparable within an allelic series) | 13.7 upbm affinity estimate (log intensity, higher = more binding, comparable within an allelic series) | 8.12 upbm affinity estimate (log intensity, higher = more binding, comparable within an allelic series) | 8.7 upbm affinity estimate (log intensity, higher = more binding, comparable within an allelic series)
2 | TAATTAAA | 13.1 upbm affinity estimate (log intensity, higher = more binding, comparable within an allelic series) | 13.3 upbm affinity estimate (log intensity, higher = more binding, comparable within an allelic series) | 12.8 upbm affinity estimate (log intensity, higher = more binding, comparable within an allelic series) | 13.1 upbm affinity estimate (log intensity, higher = more binding, comparable within an allelic series) | 12.8 upbm affinity estimate (log intensity, higher = more binding, comparable within an allelic series) | 14.1 upbm affinity estimate (log intensity, higher = more binding, comparable within an allelic series) | 12.9 upbm affinity estimate (log intensity, higher = more binding, comparable within an allelic series) | 8.59 upbm affinity estimate (log intensity, higher = more binding, comparable within an allelic series) | 10.6 upbm affinity estimate (log intensity, higher = more binding, comparable within an allelic series) | 12.8 upbm affinity estimate (log intensity, higher = more binding, comparable within an allelic series) | 11.9 upbm affinity estimate (log intensity, higher = more binding, comparable within an allelic series) | 10 upbm affinity estimate (log intensity, higher = more binding, comparable within an allelic series) | 11.9 upbm affinity estimate (log intensity, higher = more binding, comparable within an allelic series) | 11.3 upbm affinity estimate (log intensity, higher = more binding, comparable within an allelic series) | 12.1 upbm affinity estimate (log intensity, higher = more binding, comparable within an allelic series) | 11.1 upbm affinity estimate (log intensity, higher = more binding, comparable within an allelic series) | 8.07 upbm affinity estimate (log intensity, higher = more binding, comparable within an allelic series) | 13.5 upbm affinity estimate (log intensity, higher = more binding, comparable within an allelic series) | 8.41 upbm affinity estimate (log intensity, higher = more binding, comparable within an allelic series) | 8.72 upbm affinity estimate (log intensity, higher = more binding, comparable within an allelic series)
3 | AATTAATT | 13.4 upbm affinity estimate (log intensity, higher = more binding, comparable within an allelic series) | 13.4 upbm affinity estimate (log intensity, higher = more binding, comparable within an allelic series) | 12.8 upbm affinity estimate (log intensity, higher = more binding, comparable within an allelic series) | 13.2 upbm affinity estimate (log intensity, higher = more binding, comparable within an allelic series) | 12.8 upbm affinity estimate (log intensity, higher = more binding, comparable within an allelic series) | 14.1 upbm affinity estimate (log intensity, higher = more binding, comparable within an allelic series) | 13.3 upbm affinity estimate (log intensity, higher = more binding, comparable within an allelic series) | 8.51 upbm affinity estimate (log intensity, higher = more binding, comparable within an allelic series) | 10.3 upbm affinity estimate (log intensity, higher = more binding, comparable within an allelic series) | 13 upbm affinity estimate (log intensity, higher = more binding, comparable within an allelic series) | 12.1 upbm affinity estimate (log intensity, higher = more binding, comparable within an allelic series) | 10.3 upbm affinity estimate (log intensity, higher = more binding, comparable within an allelic series) | 12.2 upbm affinity estimate (log intensity, higher = more binding, comparable within an allelic series) | 11.3 upbm affinity estimate (log intensity, higher = more binding, comparable within an allelic series) | 11.8 upbm affinity estimate (log intensity, higher = more binding, comparable within an allelic series) | 10.9 upbm affinity estimate (log intensity, higher = more binding, comparable within an allelic series) | 8.05 upbm affinity estimate (log intensity, higher = more binding, comparable within an allelic series) | 13.8 upbm affinity estimate (log intensity, higher = more binding, comparable within an allelic series) | 8.57 upbm affinity estimate (log intensity, higher = more binding, comparable within an allelic series) | 8.78 upbm affinity estimate (log intensity, higher = more binding, comparable within an allelic series)
4 | CATAATTA | 12.9 upbm affinity estimate (log intensity, higher = more binding, comparable within an allelic series) | 13.6 upbm affinity estimate (log intensity, higher = more binding, comparable within an allelic series) | 12.4 upbm affinity estimate (log intensity, higher = more binding, comparable within an allelic series) | 12.9 upbm affinity estimate (log intensity, higher = more binding, comparable within an allelic series) | 12.7 upbm affinity estimate (log intensity, higher = more binding, comparable within an allelic series) | 14.4 upbm affinity estimate (log intensity, higher = more binding, comparable within an allelic series) | 12.8 upbm affinity estimate (log intensity, higher = more binding, comparable within an allelic series) | 8.61 upbm affinity estimate (log intensity, higher = more binding, comparable within an allelic series) | 10 upbm affinity estimate (log intensity, higher = more binding, comparable within an allelic series) | 12.6 upbm affinity estimate (log intensity, higher = more binding, comparable within an allelic series) | 11.8 upbm affinity estimate (log intensity, higher = more binding, comparable within an allelic series) | 9.21 upbm affinity estimate (log intensity, higher = more binding, comparable within an allelic series) | 11.5 upbm affinity estimate (log intensity, higher = more binding, comparable within an allelic series) | 10.8 upbm affinity estimate (log intensity, higher = more binding, comparable within an allelic series) | 11.3 upbm affinity estimate (log intensity, higher = more binding, comparable within an allelic series) | 10.4 upbm affinity estimate (log intensity, higher = more binding, comparable within an allelic series) | 8.12 upbm affinity estimate (log intensity, higher = more binding, comparable within an allelic series) | 13.5 upbm affinity estimate (log intensity, higher = more binding, comparable within an allelic series) | 7.94 upbm affinity estimate (log intensity, higher = more binding, comparable within an allelic series) | 8.73 upbm affinity estimate (log intensity, higher = more binding, comparable within an allelic series)

— PMC11006913
